Experimental data reported in PubChem BioAssay AID2796 (The Scripps Research Institute Molecular Screening Center, 2010).
Among all 320,000 compounds or so, about 8,000 (2.5%) were called active. Cut-off read from the data, not from the text of the source: active = activation above about 47%; inactive = the rest. The entries come from a sample that favours actives as a whole.

Target: Aryl hydrocarbon receptor (Homo sapiens) (UniProt P35869)
Test: AHR activators, primary screen, cell-based, luminescence, luciferase reporter, human (AID 2796);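 note: 0% = vehicle wells and 100% = reference agonist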
Conditions: AHR-responsive luciferase reporter cells, at 5 µM, stronger effect = higher value

Chain of Aryl hydrocarbon receptor (Homo sapiens) (P35869 whole entry, looked up): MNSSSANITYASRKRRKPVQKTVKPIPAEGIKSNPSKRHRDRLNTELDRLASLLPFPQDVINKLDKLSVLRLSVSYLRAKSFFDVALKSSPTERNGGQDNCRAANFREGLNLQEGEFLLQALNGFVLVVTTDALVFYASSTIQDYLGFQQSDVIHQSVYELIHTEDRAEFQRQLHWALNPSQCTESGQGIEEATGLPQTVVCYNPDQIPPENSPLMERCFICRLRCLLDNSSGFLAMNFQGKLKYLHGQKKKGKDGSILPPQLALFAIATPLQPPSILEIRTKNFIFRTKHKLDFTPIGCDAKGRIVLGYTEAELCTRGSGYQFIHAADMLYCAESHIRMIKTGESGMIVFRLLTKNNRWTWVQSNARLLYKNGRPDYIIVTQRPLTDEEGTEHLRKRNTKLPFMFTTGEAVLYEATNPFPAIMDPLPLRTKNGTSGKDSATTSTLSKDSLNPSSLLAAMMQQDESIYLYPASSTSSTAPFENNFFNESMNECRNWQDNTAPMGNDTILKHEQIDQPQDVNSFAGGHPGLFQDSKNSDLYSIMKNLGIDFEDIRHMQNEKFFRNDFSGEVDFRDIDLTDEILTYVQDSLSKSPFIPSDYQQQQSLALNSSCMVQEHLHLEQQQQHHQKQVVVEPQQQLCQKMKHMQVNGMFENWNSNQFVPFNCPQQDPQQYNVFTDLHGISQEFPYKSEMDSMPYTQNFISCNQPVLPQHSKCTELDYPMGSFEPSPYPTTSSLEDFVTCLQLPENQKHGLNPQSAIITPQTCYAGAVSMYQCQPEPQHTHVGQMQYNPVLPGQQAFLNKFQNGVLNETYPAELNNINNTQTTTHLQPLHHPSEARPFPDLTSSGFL

activation, active:
COc1cccc(-c2nc3cc(C)ccc3o2)c1 83.1%
CCOc1ccc(Nc2oc(Cc3ccccc3)nc2C#N)cc1 58.1%
COc1cc(SC#N)ccc1N=Cc1c(C)[nH]n(-c2ccc(C)cc2)c1=O 71.7%
O=C(NCCCn1ccnc1)c1cc(-c2ccccc2)on1 168%
Cc1ccc(Nc2nnc(SCC(=O)c3cc4ccccc4o3)s2)cc1C 52.8%
COc1ccc(-c2sc3ccc(OC)cc3c2C#Cc2ccccn2)cc1 70.4%
O=C(CCCCCn1c(=O)[nH]c2ccccc2c1=O)NCCc1c[nH]c2ccccc12 54.7%
O=C(CN1CCN(c2ccc(Cl)cc2)CC1)c1ccccc1 73.2%
CN1CCN(c2ccc([N+](=O)[O-])c(Sc3nc4ccccc4[nH]3)c2)CC1 50%
CCn1ccnc1CN(C)Cc1nc(-c2ccc3c(c2)OCO3)no1 86.7%
O=C(Cc1cccs1)Nc1cccc(-c2nc3ccccc3[nH]2)c1 75.8%
CCCOc1ccc(Cn2ccnc2)cc1[N+](=O)[O-] 59.2%
Cc1nn(-c2ccccc2)c2[nH]c(C(F)(F)F)cc(=O)c12 80.4%
CCC(C)Sc1nc(C)nc2c1c(=O)n(C)c(=O)n2C (centres undefined) 54%
C/C(=N\Nc1nc(Nc2ccccc2)nc(N2CCOCC2)n1)c1cccs1 56.8%
Cc1ccc2nc(-c3ccccn3)cc(C(=O)Nc3ccc4c(c3)OCO4)c2c1 47.8%
COc1cccc(NC(=O)Nc2nnc(N3CCCCC3C)s2)c1 (centres undefined) 62.3%
CC1Cc2ccccc2N1CC(=O)Nc1ccc2c(c1)OC(F)(F)O2 (centres undefined) 61.4%
CCOC(=O)c1c(C)n(C)c2ccc(OC)c(NS(=O)(=O)CC)c12 55.7%
Cc1cccc(COc2ccccc2/C=N/Nc2ccc([N+](=O)[O-])cc2)c1 50.4%
COc1cccc(-c2cc(C(=O)N/N=C/c3ccc(OC)c(COC(C)=O)c3)c3ccccc3n2)c1 54.1%

activation, inactive:
Cc1ccccc1N1CCN(C2CCCN(C(=O)c3cn4c(C)cccc4n3)C2)CC1 (centres undefined) 1.46%
Cc1nc2c(ncn2-c2ccccc2)c(=O)n1NC(=O)CN1CCCC1 0.17%
Cc1nc2ccccc2n1CC(=O)N/N=C/c1cccnc1 2.29%
O=C(CCCN1CCc2[nH]c3ccc(F)cc3c2C1)c1ccc(F)cc1 2.64%
CCOC(=O)/C=C/CN(C(=O)OC(C)(C)C)S(=O)(=O)N1CC=CC1 -1.1%
Cc1csc(=O)n1CC(=O)Nc1ccc(S(C)(=O)=O)cc1 -1.77%
C=CCC[C@@H](Cc1ccc(F)cc1)C(=O)O[C@H](CNC(=O)[C@H](CC=C)CC(=O)N(CCO)Cc1ccccc1)c1ccccc1 -0.27%
CC(C)CNC(=O)C(=O)NCc1ccccc1 -0.83%
COc1ccccc1/C=N/Nc1nc(C)c(C(C)=O)s1 33.6%
c1csc(CN2CCN(Cc3cccs3)C2c2cccs2)c1 -2.12%
Cc1cc(NS(=O)(=O)c2ccc(NC(=S)NC(=O)c3ccc(F)cc3Cl)cc2)no1 17.3%
CCc1ccccc1NC(=S)N(CCN1CCCCCC1)Cc1ccco1 0.79%
CCOC(=O)N1CCC(N2Cc3cccc(C(=O)Nc4ccc(S(=O)(=O)N(CC)CC)cc4)c3C2=O)CC1 -1.91%
CCS(=O)(=O)c1ccc(O)c(NC(=O)COc2ccc(Cl)cc2)c1 -3.28%
CN(C)S(=O)(=O)c1ccc2oc(SCC(=O)Nc3ccccc3F)nc2c1 10.3%
CCC(=O)N(Cc1cc2ccccc2[nH]c1=O)c1ccc(OC)cc1 3.79%
CN(C)C(=O)COC(=O)c1cccc(S(=O)(=O)N2CC3(C)CC2CC(C)(C)C3)c1 (centres undefined) -0.48%
CCOC(=O)C1=C(C)N=C2c3ccccc3C(=O)C2C1c1ccc(Br)cc1 (centres undefined) 3.41%
COc1ccc(-c2cc(C(=O)Nc3ccccc3O)c3ccccc3n2)cc1 -7.68%
Cc1cc(C)nc(Nc2ncn[nH]2)n1 2.66%
CCN1C(=O)C(C(=O)NC(C)c2ccccc2)C2CC1(C)Oc1ccccc12 (centres undefined) 2.9%
COCCN(C(=O)CCC(=O)Nc1nccs1)C(C(=O)NC(C)(C)C)c1ccc(Cl)cc1 (centres undefined) 0.14%
O=C(c1ccc(Cl)cc1)n1cnc2ccccc21 -0.68%
O=C(Nc1ccccc1)c1ccc(NC(=O)c2cccs2)cc1 -3.44%
CCOC(=O)C1=NNC2(c3ccc(Cl)cc3)C(=O)N(c3cc(C)cc(C)c3)C(=O)C12 (centres undefined) 5.66%
CCCN(C(=O)CSc1nnc(N)s1)c1c(N)n(Cc2ccccc2)c(=O)[nH]c1=O 0.7%
CCC(C)(C)NC(=O)/C=C/c1cc(OC)c(OC)c(S(=O)(=O)N2CCc3ccccc32)c1 5.39%
O=C(NNC(=O)c1ccc(Cl)nc1)c1ccc(Br)cc1 -2.45%
CC(C)[C@H](NC(=O)N1CC(=O)Nc2ccccc21)C(=O)N[C@@H](Cc1c[nH]c2ccccc12)C(=O)O 10.6%
Cc1ccc(C)c(N2CCN(C(=O)CCCn3c(=O)c4cccn4c4cccnc43)CC2)c1 6.45%
COCCNC(=O)c1ccc(S(=O)(=O)c2ccc(Cl)cc2)c(NC(C)=O)c1 5.01%
CCOCCCN(C)C1CCN(C(=O)c2oc3ccccc3c2NC(=O)COc2cccc(C)c2)CC1 -0.33%
COc1ccccc1NC(=O)C(C)OC(=O)c1ccc(-n2cnnn2)cc1 (centres undefined) -0.41%
O=C(NC(=S)Nc1ccccc1N1CCCCC1)c1ccc(F)cc1 19.9%
COc1cc(S(=O)(=O)N2CCN=C2c2ccccc2)ccc1Cl 1.21%
C=CCn1c(CCNC(=O)c2cccs2)n[nH]c1=S -2.49%
CCCCN(C)CCC(=O)Nc1ccc(Cl)cc1 0.37%
COC(=O)c1ccc(NC(=O)c2cc(Cl)ccc2OC)cc1 2.68%
Cc1ccc(S(=O)(=O)N(C)CC(=O)NCC(c2ccc(F)cc2)N2CCOCC2)cc1 (centres undefined) -0.69%
CCc1nc(C)cn1S(=O)(=O)c1cc([N+](=O)[O-])ccc1Cl -0.55%
O=c1[nH]c(N2CCOCC2)nc2ccccc12 2.44%
COc1ccc(N2CCN(C(=O)c3ccc(N4CCCCS4(=O)=O)cc3)CC2)cc1 1.84%
CN(C)Cc1c(C#N)c2ccccc2n1C 1.2%
CSCCC(Nc1ccc(S(=O)(=O)N2CCOCC2)cc1[N+](=O)[O-])C(=O)OCC(=O)N(C(C)C)C(C)C (centres undefined) -0.88%
CCOC(=O)C1CCN(C(=O)CN2C(=O)NC(C)(c3ccc4cc(OC)ccc4c3)C2=O)CC1 (centres undefined) 0.29%
CCOC(=O)N1CCN(C(=O)CSc2nc(C)nc3c2c(=O)n(C)c(=O)n3C)CC1 -2.19%
C=CCc1cccc2cc(C(=O)Nc3ccc(NC(C)=O)cc3)c(=O)oc12 16.9%
COc1ccc(N(CC(=O)NC2CCCCC2)C(=O)CNC(=O)c2ccco2)c(OC)c1 0.47%
CCNC(=O)N(CC)C[C@H]1N[C@@](CC)(C(=O)OC)[C@H]2C(=O)N(Cc3ccccc3)C(=O)[C@@H]12 -0.15%
Cc1noc(C)c1S(=O)(=O)N(C)C[C@H]1Oc2ccc(NC(=O)C3CCCCC3)cc2C(=O)N([C@H](C)CO)C[C@@H]1C -1.72%
CN1CCC(CN)(N2CCN(c3ccccc3)CC2)CC1 2.54%
Cc1cccc(N=Nc2c(C)[nH]n(-c3ccccc3)c2=O)c1 40%
COc1ccc(Nc2oc(-c3ccccc3Cl)nc2C#N)cc1 -7.03%
Cn1cccc1/C=N/NC(=O)c1ccc(OC(F)(F)C(F)F)cc1 3.37%
C=CCNC(=O)COc1coc(CN2CCN(Cc3ccccc3)CC2)cc1=O 1.03%
CSc1ncccc1C(=O)NC1CCCCCC1 -0.02%
CCCc1cc(=O)oc2c(C)c(OCC(=O)Nc3ccccn3)ccc12 2.02%
O=S(=O)(NCC1CCCO1)c1cnc(Cl)c(Cl)c1 (centres undefined) -2.6%
O=C(CN(Cc1ccc(Br)cc1)S(=O)(=O)c1ccccc1)NCc1ccncc1 1.87%
Brc1ccc(-c2csc(N/N=C/c3cccnc3)n2)cc1 -4.57%
O=C(NC1CCCC1)C1CCN(C(=O)Nc2cccc(Cl)c2)CC1 0.72%
COC(=O)/C(=C\Nc1ccccc1)NC(=O)c1ccc(Cl)cc1Cl 1.34%
Cc1cccc(NC(=O)c2ccc3nsnc3c2)c1C 10.3%
CNS(=O)(=O)c1ccc(C(=O)NCC(=O)NCCc2ccc3c(c2)OCCO3)cc1 -1.1%
c1ccc2c(c1)CCc1snnc1-2 2.81%
CN(CCC1CCOCC1)C(=O)CC1C(=O)NCCN1Cc1cccc(F)c1 (centres undefined) -2.39%
CC(=O)Nc1ccc(S(=O)(=O)NC(C)C(=O)OCCOc2ccc(F)cc2)cc1 (centres undefined) -0.37%
CC(C)(C)c1cc(C(=O)N/N=C/c2ccc([N+](=O)[O-])s2)n[nH]1 -8.74%
O=C(Nc1nnc(-c2ccccc2)o1)c1cccc(S(=O)(=O)N2CCOCC2)c1 2.09%
COc1ccccc1CCNC(=O)CSc1nnc2ccc(-c3cccnc3)nn12 16.4%
O=C(CCN1C(=O)[C@H]2CC=CC[C@H]2C1=O)NCc1nc(-c2ccccc2)no1 1.79%
C/C=C(\C)C(=O)N1CC2(CC(c3cccc(NC(=O)CCCCC)c3)=NO2)C[C@@H]1C(N)=O (some centres undefined) 2.15%
Cc1ccc(C(=O)Nc2nc3ccc(Cl)cc3s2)o1 -2.1%
C=CCC1(C(=O)N(C)Cc2ccccc2)CCN(C(=O)OC(C)(C)C)CC1 5%
NC(=O)C1=C[C@H](c2csc3ccccc23)C[C@H](OCc2ccc(CO)cc2)O1 0.39%
COc1ccc(OC)c(-c2csc(NC(=O)COC(=O)C3CC3)n2)c1 -1.02%
CCCn1nnc2sc3c(c2c1=O)CCC(C)C3 (centres undefined) -0.09%
Nc1ncc(CN2CCCC(C(=O)Nc3ccc(-c4ccco4)cc3)C2)cn1 (centres undefined) 5.9%
Cc1sc(NC(=O)c2ccc3ncsc3c2)c(C(N)=O)c1C 5.88%
CC1CCCCC12NC(=O)N(CC(=O)N1CCN(c3ccccc3)CC1)C2=O (centres undefined) 0.1%
O=C(O)CCN1C(=O)CC2(CCCCC2)C1=O -1.21%
CC(C)C[C@H](CO)Nc1nc(N(C)c2cccc(Cl)c2)c2ncn(C(C)C)c2n1 14.5%
Cn1c(=O)c2cn(-c3cccc4ccccc34)cc2n(C)c1=O 18.1%
